Screens as filed in PubChem.
FID counter: displaces DNA intercalator in HCV helicase counter-screen; 290,000 tested, 0.17% active; DNA fluorescent intercalator displacement, fluorescence; AID 1845; inhibition, % at 7.9 µM; in the data active = inhibition above about 37%;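 also: 0% = vehicle and 100% = reference compound; higher means more ethidium bromide displaced from hairpin DNA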
MEKK2wt PB1 HTS: raises or lowers MEK5 binding to wildtype human MEKK2 PB1 domain. binding response (% of control), % at 10 µM. Q9Y2U5. 290,000 tested, 1.1% active. bead flow cytometry, Alexa488-MEK5 binding to MEKK2 WT; actives lie on both sides; in the data active = binding response below about 67% or above about 130%; inconclusive = no clear call, values can overlap the other calls; inactive = in between
MEKK2mut PB1 HTS: signal of MEK5 binding to mutant human MEKK2 PB1 domain. 290,000 tested, 0.35% active. bead flow cytometry, Alexa488-MEK5 binding to MEKK2 mutant. AID 1530. percent response, % at 10 µM; in the data active = percent response above about 24%, passing the limit was not always enough
MEKK3 PB1 HTS: MEKK3-MEK5 PB1 interaction, increase or decrease; 290,000 tested, 1.4% active; Q99759; AID 1529; binding response (% of control), % at 10 µM; bead-based flow cytometry, Alexa488-MEK5 binding to MEKK3; actives lie on both sides; 0 = blocked by unlabeled MEK5, 100 = vehicle;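 active = binding response more than 3 SD above or below the average of its plate-row segment, actives on both sides; inconclusive = wells at one plate position flagged as instrument error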;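 also: Alexa488 bead fluorescence after subtracting the streptavidin-only scavenger bead signal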
Target sequence (Q99759 whole entry, looked up): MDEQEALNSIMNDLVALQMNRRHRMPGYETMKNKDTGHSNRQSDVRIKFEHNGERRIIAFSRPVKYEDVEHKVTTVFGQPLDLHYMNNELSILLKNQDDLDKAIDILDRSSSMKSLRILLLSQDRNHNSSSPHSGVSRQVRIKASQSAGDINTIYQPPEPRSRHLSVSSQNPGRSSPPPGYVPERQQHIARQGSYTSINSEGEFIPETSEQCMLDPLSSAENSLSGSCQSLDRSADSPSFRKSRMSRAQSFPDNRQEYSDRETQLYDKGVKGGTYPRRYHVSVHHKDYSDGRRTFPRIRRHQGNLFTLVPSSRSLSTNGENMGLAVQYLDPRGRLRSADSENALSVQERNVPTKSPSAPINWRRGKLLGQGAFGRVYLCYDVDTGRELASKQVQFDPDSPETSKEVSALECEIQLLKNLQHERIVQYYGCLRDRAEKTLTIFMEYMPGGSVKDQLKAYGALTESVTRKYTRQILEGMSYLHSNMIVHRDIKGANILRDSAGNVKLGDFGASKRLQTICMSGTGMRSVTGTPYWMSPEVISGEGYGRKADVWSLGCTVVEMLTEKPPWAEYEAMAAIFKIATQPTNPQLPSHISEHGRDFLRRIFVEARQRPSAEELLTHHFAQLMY
dFosB act-1: mouse delta FosB homodimer activation | activation, % at 25 µM | 340,000 tested, 0.99% active | AID 493131 | purified delta FosB, TAMRA-CDK5 oligo fluorescence polarization; percent of positive-control signal above neutral wells | P13346;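 active = mean activation above about 17%, with every replicate also reaching it, limit read from the data, passing the limit was not always enough; inconclusive = only one of the two conditions met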
dFosB act-2: enhances mouse delta FosB homodimer binding to DNA. activation, % at 24.9 µM. shares compounds with dFosB act-1. purified delta FosB, TAMRA-CDK5 oligo fluorescence polarization; normalised: neutral wells 0, positive control 100. 2,400 tested, under 10 active;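 active = highest replicate activation at or above 34% and every replicate reaching that threshold; inconclusive = meets only one of the two criteria; inactive = meets neither criterion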;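 also: higher polarization means more probe DNA bound by delta FosB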
Starred values were filed as active, the others as inactive; ? = inconclusive; / = no result given. Compounds with a hit are over-represented: about 2.9% of the library has one in this group of screens.

SMILES | FID counter | MEKK2wt PB1 HTS | MEKK2mut PB1 HTS | MEKK3 PB1 HTS | dFosB act-1 | dFosB act-2
COc1cccc(CNc2ccc([N+](=O)[O-])cc2Cl)c1O | 12 | 97 | -4 | 102 | -7 | /
CN(C)CCCN(C(=O)c1ccc(Cl)s1)c1nc2cc3c(cc2s1)OCO3 | 19 | 126 | 12 | 104 | 18* | 3
O=C(CCc1cnccn1)NC1CCCc2c1cnn2-c1ccc(F)cc1F (configuration not stated) | -13 | 101 | -2 | 112 | -5 | /
CCOC(=O)c1cccc(NC(=O)C2(S(=O)(=O)c3ccc(Cl)cc3)CC2)c1 | -17 | 96 | -2 | 94 | -11 | /
CCC(=O)NC(=S)Nc1ccc(NC(=O)c2cc3ccccc3o2)c(OC)c1 | 5 | 93 | -7 | 98 | 67* | 6
O=C(COC(=O)c1cc(=O)[nH]c2ccccc12)NCc1ccc(Cl)cc1 | / | / | / | / | 57* | 4
CCN1CCc2c(C#N)c(N3CCOCC3)nc(NCc3ccccc3)c2C1 | 3 | / | / | / | -7 | /
O=C(CN1C(=O)NC2(CCc3ccccc32)C1=O)NCCc1ccccc1 (configuration not stated) | / | / | / | / | -11 | /
Cc1ccc2oc(-c3ccc(NC(=O)CC(C)C)cc3)nc2c1 | -4 | 101 | 0 | 103 | 3 | /
C=C(C)C(=O)OCC(=O)NCc1ccccc1 | -2 | 104 | 1 | 104 | -7 | /
NC(=O)c1nsc(C(=O)N(c2ccccc2F)C(C(=O)NCc2ccccc2)c2ccc(O)cc2)c1N (configuration not stated) | -21 | 101 | -5 | 102 | 32* | 4
N#Cc1cccc(NC(=O)CN2C(=O)NC(Cc3ccccc3)C2=O)c1 (configuration not stated) | -2 | 95 | -6 | 94 | -7 | /
CCCN(C(=O)c1ccco1)c1nnc(-c2cccc(C)c2)s1 | 2 | 86 | -8 | 94 | -24 | /
COc1ccccc1CNC(=O)CSc1nc(N)c(C#N)c(-c2cccs2)c1C#N | -10 | 100 | 1 | 102 | 75* | -4
Cc1cc(=O)n2c(-c3ccc(Cl)cc3)csc2n1 | 0 | 100 | 0 | 104 | 0 | /
COc1ccc(C2=C/C(=C\c3ccc(OC(C)=O)cc3)C(=O)O2)cc1 | -9 | 104 | 1 | 102 | -8 | /
Cc1ccc([N+](=O)[O-])cc1-c1ccc(/C=C(\C#N)c2[nH]nc(N)c2C#N)o1 | 7 | 86 | -3 | 92 | 29* | 5
CCOc1cc(N2CCOCC2)c(OCC)cc1NC(=O)CN1C(=O)NC(Cc2ccccc2)C1=O (configuration not stated) | -12 | 96 | -3 | 97 | -8 | /
O=C(Cc1ccc(Cl)cc1)N1CCN(C(=O)c2ccco2)CC1 | -6 | 132 | 13 | 113 | 1 | /
O=C(c1cc2cc(F)ccc2[nH]1)N1CCCC(Nc2ccc(F)cc2)C1 (configuration not stated) | -17 | 100 | 2 | 99 | -7 | /
Cc1ccc2sc(N(CCN(C)C)C(=O)c3ccc4ccccc4c3)nc2c1C | 14 | 161* | 18 | 106 | 39* | 2
Cc1c(Cl)cccc1NC(=O)CNC(=O)C1CCN(C(=O)Nc2ccccc2)CC1 | / | / | / | / | 24* | 2
Clc1cccc(CN2CCC(Cc3ccccc3)CC2)c1 | 13 | 112 | 5 | 104 | -3 | /
Cc1cc(NC(=O)CSc2nc3ccccc3c(=O)n2Cc2ccc(F)cc2)no1 | 2 | 91 | -4 | 97 | 42* | 5
Cc1ccccc1NC(=O)COC(=O)CCC(=O)c1cccs1 | / | / | / | / | -3 | /
SMILES | FID counter | MEKK2wt PB1 HTS | MEKK2mut PB1 HTS | MEKK3 PB1 HTS | dFosB act-1 | dFosB act-2
O=C(Nc1cc(C(F)(F)F)ccc1N1CCOCC1)c1ccc2ccccc2n1 | 23 | 103 | 6 | 106 | 1 | /
O=C(CNC(=O)c1ccc(N2C(=O)c3ccccc3C2=O)cc1)OCC(=O)c1ccc(Cl)cc1 | -1 | 100 | -2 | 102 | 113* | 5
COc1ccc(/C=C2\SC(=O)N(CC(=O)Nc3ccc(F)cc3)C2=O)cc1O | 4 | 98 | -2 | 98 | 19* | 8
Nc1c(C(=O)NCc2ccc3c(c2)OCO3)nnn1CC(=O)Nc1ccc(Br)cc1 | -7 | 96 | -4 | 97 | 51* | 5
O=C(CSc1nc2ccc(Cl)cc2[nH]1)NC1CCCc2ccccc21 (configuration not stated) | -9 | 92 | -5 | 91 | 19* | 5
COc1ccc(-c2nc3cc(NC(=O)Cc4ccc(OC)c(OC)c4)ccc3o2)cc1 | -9 | 89 | -6 | 91 | 56* | 4
CCOC(=O)N1CCC(N2C(=O)c3ccc(C(=O)Nc4ccc(OC)cc4)cc3C2=O)CC1 | -14 | 98 | -1 | 100 | 30* | -3
COC(=O)c1cn(NC(=O)COc2ccc(Cl)cc2)c(=O)c2ccccc12 | -3 | 98 | -1 | 98 | 32* | 6
COc1ccc(CN(C)CC(O)COc2ccc(-c3ccccc3)cc2)cc1OC (configuration not stated) | 10 | 136* | 10 | 105 | 19* | -8
CCOc1ccc(CCNC(=O)c2nnn(CC(=O)Nc3c(C)cc(C)cc3C)c2N)cc1OCC | -26 | 96 | -2 | 101 | 29* | 2
Cc1cccc(C)c1NC(=O)CCCn1nc(C)c2c(C)n(-c3ccccc3)nc2c1=O | -54 | 99 | 1 | 102 | 19* | 1
CN(CCOc1ccc(-c2ccn(S(=O)(=O)c3c(Cl)cccc3Cl)n2)cc1)c1ccccn1 | -3 | 97 | -6 | 100 | -3 | /
CC(C)C[C@H]1CNC(=S)N1CC1CCCN1C[C@H](Cc1ccccc1)N1C[C@H](Cc2ccc(O)cc2)N(CC2CCCCC2)C1=S (some centres not stated) | / | / | / | / | 59* | 2
COc1ccc(NC(=O)CCn2c(=S)[nH]c3ccccc3c2=O)cc1OC | -20 | 96 | -3 | 97 | 24* | 4
O=c1[nH]c2cc3c(cc2cc1C(c1nnnn1Cc1ccccc1)N1CCCCCC1)OCCO3 (configuration not stated) | -4 | 106 | 3 | 108 | 28* | 8
O=C(CNC(=O)c1ccccc1)N/N=C/c1cc(Br)ccc1O | -5 | 104 | 0 | 91 | -8 | /
O=C(Cc1ccccc1)NC(NC(=S)Nc1cc(Cl)ccc1Cl)C(Cl)(Cl)Cl (configuration not stated) | -3 | 100 | 0 | 108 | 22* | 0
N#Cc1ccc(OCC(=O)NCC2(N3CCCCC3)CCCCC2)cc1 | -2 | 103 | -1 | 104 | 1 | /
COc1ccc(NC(=O)c2cc(CN3C(=O)c4ccccc4C3=O)ccc2OC)cn1 | -1 | 104 | 5 | 103 | 18* | 9
CC1CCC2C(=O)N(c3cccc(C(=O)Nc4ccccc4Cl)c3)C(=O)C2C1 (configuration not stated) | -25 | 108 | 6 | 107 | -8 | /
CC(C)(C)C(=O)N1CCN(c2c(Cl)cccc2[N+](=O)[O-])CC1 | -4 | 99 | 5 | 105 | 4 | /
